Source: PubChem BioAssay (National Center for Advancing Translational Sciences (NCATS))
IP6K1 inhibitor – inhibitors of human IP6K1 | IP6K1 kinase, ADP-Glo luminescence, 2 h; active compounds read low | activity change, % (series mostly up to about 58 µM) | Q92551 | 140,000 tested, 0.81% active; in the data active = activity change below about -25%; note: % is set by controls: 0 for no effect and ±100 for the full control effect
Target sequence (Q92551 whole entry, looked up): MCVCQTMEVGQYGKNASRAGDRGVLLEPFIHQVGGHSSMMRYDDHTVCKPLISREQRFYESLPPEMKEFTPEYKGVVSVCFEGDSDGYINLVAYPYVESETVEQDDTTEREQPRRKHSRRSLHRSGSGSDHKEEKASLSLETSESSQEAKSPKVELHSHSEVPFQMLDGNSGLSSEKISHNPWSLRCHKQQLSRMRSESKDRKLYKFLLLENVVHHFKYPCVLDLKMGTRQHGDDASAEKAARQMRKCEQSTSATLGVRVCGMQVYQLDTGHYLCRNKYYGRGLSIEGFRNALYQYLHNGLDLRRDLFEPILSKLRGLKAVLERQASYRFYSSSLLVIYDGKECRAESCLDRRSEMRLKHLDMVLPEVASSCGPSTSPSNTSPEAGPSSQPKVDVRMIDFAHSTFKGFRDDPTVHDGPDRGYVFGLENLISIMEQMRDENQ
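ADP-Glo luminescence measures ADP made by human IP6K1 during a 2 h RT reaction with ATP/IP6 (mix at 1.3 mM/130 uM); top library doses 57.5 and 19.1 uM final.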
KDM5B inh – blocks human KDM5B histone demethylase activity | 220,000 tested, 2.6% active | Potency, µM (highest dose often 57.7 µM), hits mostly inhibitors | Q9UGL1 | KDM5B demethylase, FDH-coupled NADH fluorescence (FDH is formaldehyde dehydrogenase); note: potency is the fitted concentration of half-maximal effect; 0% is about no effect; nearly all actives have a fitted effect of over 70% in size
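qHTS format, multiple compound concentrations. Buffer 50 mM HEPES pH 7.5/0.01% Tween-20; 200 nM KDM5BΔAP final; 10 min compound preincubation; substrate-mix levels 12.5 µM peptide, 25 µM α-KG, 0.25 mM NAD⁺; 30 min RT; ΔRFU.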
IP6K1 inh cnf – human IP6K1 inhibition, confirmatory | recombinant IP6K1 kinase, ADP-Glo luminescence, 2 h | shares compounds with IP6K1 inhibitor | 1,200 tested, 13% active | Potency, µM (titrated, usually from 49 µM), without a hit: top-dose activity change, negative = inhibition, usual class: inhibitors; note: potency is the fitted concentration of half-maximal effect; % is set by controls: 0 for no effect and ±100 for the full control effect; nearly all actives have a fitted effect of over 65% in size
The depositor's hits bear a star; i = inactive; u = inconclusive; x = no result given; [ ] = dose if it differs, or a comment. Compounds with a hit are over-represented: about 2.8% of the library has one in this group of screens. Unless noted, calls come from the whole dose curve; as a rule, active = well fitted inhibition curve with a large enough effect; inconclusive = small, poorly fitted or top-dose-only effect; inactive = no such curve, though single readings can be large or run the other way.

SMILES	IP6K1 inhibitor	KDM5B inh	others
CN(C)c1cccc(C(=O)N2CCC3(CC2)N=C(c2ccccc2)NO3)c1	-5	i
Cc1ccc(F)cc1NC(=O)c1cc(-c2ccc[nH]2)n[nH]1	10	i	IP6K1 inh cnf=u
CC(C)c1noc(-c2cccn3c(CNC(=O)CCCc4ccccc4)nnc23)n1	11	u
O=C(Nc1cccc2ccccc12)N[C@H]1CO[C@H]2[C@@H]1OC[C@@H]2Nc1nccc(-c2cccs2)n1	-5	u
COc1cc2ccccc2cc1C(=O)Nc1ccc2oc(-c3ccncc3)nc2c1	x	i
FC(F)(F)c1ccccc1-c1nc(NCc2ccc(-c3ccc(Cl)c(Cl)c3)cc2)c2ccccc2n1	x	x	IP6K1 inh cnf=-4%
CCc1ccccc1N(CC)C(=O)c1cc2c(s1)-c1ccccc1SC2	-26*	u	IP6K1 inh cnf=-6%
COc1ccc(Cn2c3c(c(=O)n2Cc2ccccc2)CCN(C(=O)c2cccc(O)c2)C3)cc1	6	i
COC[C@@H]1CN(c2ncccn2)C[C@H]1C(=O)N1CCc2ccccc21	7	u
O=C(NCc1cccnc1OCC(F)(F)F)c1ccc(Cl)o1	x	i
COc1cc(C(C)C)c(Oc2cnc(N)nc2N)cc1I	-29*	x	IP6K1 inh cnf=u
CCc1ccc(NC(=O)C(NS(=O)(=O)c2cccc3nsnc23)c2ccccc2)cc1 (stereo not drawn)	15	i
CN(C)C[C@@H]1CN(c2ccncn2)C[C@H]1NC(=O)c1ccc2c(c1)OCO2	-9	u
